Here are results for 32 compounds from PubChem BioAssay (NCATS).

Molecules are shown by their SMILES. Records with an inconclusive call do not appear. The source made the active and inactive calls. Unless noted, the call rests on the fitted dose curve; in most records, active means well fitted curve in the direction sought with a large enough effect; inconclusive means small, poorly fitted or top-dose-only effect, or another doubt; inactive means no such curve, though single readings can be large; an effect the other way counts as inactive or inconclusive.

Assay [1] can be described thus: High Content Imaging Cell-Based qHTS for Inhibitors of the mTORC1 Signaling Pathway in MEF (Tsc2-/-, p53-/-) Cells (AID 2666).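 Further: percent of cells scored positive for phospho-rpS6 Ser235/236 immunostaining by imaging.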 In short, it runs like this: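 Inhibition of rpS6 phosphorylation is measured by immunofluorescence imaging in empty-vector Tsc2-/-, p53-/- mouse embryonic fibroblasts after 24 hrs compound exposure at 37 degree Celsius. Results are reported as % positive cells per well.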
(In general: qHTS replaces the single test concentration by a dilution series.)

The nature of assay [2]: High Content Imaging Cell-Based qHTS for Inhibitors of the mTORC1 Signaling Pathway in MEF Cells (AID 2667). Further: potency means the concentration at half of the fitted maximal effect. Put shortly:
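Fixed-cell imaging of phospho-S6 (Ser235/236, Alexa-488) after 24 hrs of compound treatment at 37 degree Celsius. Signal was normalized to Hoechst, and thresholds from the highest and lowest wells split cells into % active versus % non-active.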

Assay [3] can be described thus: Cytometry Cell-Based qHTS for Inhibitors of the mTORC1 Signaling Pathway in MEF cells (AID 2668). Further: potency means the concentration at half of the fitted maximal effect. In short, it runs like this: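 Phospho-rpS6 (Ser235/236) immunofluorescence over PI signal, scored as % positive cells using thresholds from 7.5 nM rapamycin and DMSO wells, after 24 h compound exposure of WT-Tsc2-rescued Tsc2-/-, p53-/- MEFs. PI cell count recorded for viability.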

A short description of assay [4]: Validation screen for small molecules that induce DNA re-replication in MCF 10A normal breast cells (AID 463097). Further: nearly all actives have a fitted effect of over 60% in size. Further: potency means the concentration at half of the fitted maximal effect. Put shortly:
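Read-out is Hoechst total nuclear intensity by fluorescence scanning imager, flagging increased high-DNA-content nuclei. Compounds were incubated with MCF 10A cells for 48 hr (37 C, 5% CO2) before 40 min staining.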

Assay [5] addresses Ubiquitin carboxyl-terminal hydrolase 2 (Homo sapiens) (UniProt O75604). Put plainly: qHTS Validation Assay for Inhibitors of Ubiquitin-specific Protease USP2a Using CHOP2 as the Reporter (AID 463106). Further: potency means the concentration at half of the fitted maximal effect. Put shortly:
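Inhibition is expressed relative to NEM as the full-inhibition control, with concentration-response curves classed by fit quality, magnitude and activity. Enzyme (USP2 core, 10nM) meets 25nM Ub-CHOP2 after compound preincubation; readings are taken at 60min.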

In assay [6] the target is DNA polymerase III PolC-type (Bacillus subtilis (strain 168)) (UniProt P13267). Put plainly: qHTS Validation Assay for the Inhibitors of DNA Replication in Gram-Positive Bacteria (AID 485295). Further: potency means the concentration at half of the fitted maximal effect. In short, it runs like this: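 Double-stranded DNA product detected by PicoGreen fluorescence after EDTA quench. Compound incubated with B. subtilis holoenzyme (PolC, beta subunit, SSB, primase) before substrate addition; primed replication of M13Gori with dNTPs and NTPs at room temperature; DMSO defines 0% inhibition.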

Assay [7] addresses Tumor susceptibility gene 101 protein (Homo sapiens) (UniProt Q99816). Put plainly: qHTS Validation Assay for Iinhibitors of HIV-1 Budding by Blocking the Interaction of PTAP/TSG101 (AID 485342; calls by dose curve). Put shortly: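 Fluorescence polarization of 50 nM FITC-PTAP peptide bound to 10 uM Tsg101 binding domain was read after 20 min room-temperature incubation with compounds, in 10 mM HEPES pH 7.5, 0.15 M NaCl, 0.01% Tween 20.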

Assay [8] can be described thus: qHTS Validation Assay to Find Inhibitors of Chronic Active B-Cell Receptor Signaling (AID 485345; active means well fitted curve in the direction sought with a large enough effect in the main read-out, with a control signal flat, not every such curve was filed as active). In short, it runs like this:
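TMD8 ABC-DLBCL cells with dox-inducible green luciferase–IκBα fusion and red native luciferase; compounds 46 uM–3 nM, 4 h at 37C with doxycycline in 0.5% FBS IMDM. Green/red ratio normalized to basal and 10 uM MG-132.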

The nature of assay [9]: Cytometric Cell-Based qHTS for Inhibitors of the mTORC1 Signaling Pathway in MEF (Tsc2-/-, p53-/-) Cells (AID 2660).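 Further: Tsc2 and p53 null MEFs carrying empty vector with compound for 24 h; percent of cells above a phospho-rpS6 to PI ratio cutoff in each well; series mostly up to about 38 µM.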 In short, it runs like this: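 Immunofluorescence qHTS of rpS6 Ser235/236 phosphorylation: MEFs (Tsc2-/-, p53-/-) treated 24 h, 37 C, in DMEM + 10% FBS. Alexa-488 signal normalized to PI count, referenced to rapamycin (7.5 nM) and DMSO; PI cell number recorded for viability.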

Chain of Ubiquitin carboxyl-terminal hydrolase 2 (Homo sapiens) (O75604 whole entry, looked up): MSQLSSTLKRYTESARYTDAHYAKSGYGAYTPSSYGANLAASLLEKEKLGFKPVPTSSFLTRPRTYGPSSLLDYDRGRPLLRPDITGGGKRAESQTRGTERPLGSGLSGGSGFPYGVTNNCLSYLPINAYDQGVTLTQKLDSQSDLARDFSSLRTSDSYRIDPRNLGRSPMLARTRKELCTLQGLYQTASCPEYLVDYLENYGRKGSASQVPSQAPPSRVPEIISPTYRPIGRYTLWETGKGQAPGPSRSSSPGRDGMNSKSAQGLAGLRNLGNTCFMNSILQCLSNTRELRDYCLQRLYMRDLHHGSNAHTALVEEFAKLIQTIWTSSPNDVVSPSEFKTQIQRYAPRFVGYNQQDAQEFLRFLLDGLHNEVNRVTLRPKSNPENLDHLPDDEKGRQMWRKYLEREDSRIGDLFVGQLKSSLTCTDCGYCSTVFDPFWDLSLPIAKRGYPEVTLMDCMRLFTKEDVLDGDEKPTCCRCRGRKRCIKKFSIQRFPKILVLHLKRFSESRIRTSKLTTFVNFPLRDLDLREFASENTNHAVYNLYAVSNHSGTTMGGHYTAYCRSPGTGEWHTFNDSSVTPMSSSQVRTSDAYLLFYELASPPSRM
Chain of DNA polymerase III PolC-type (Bacillus subtilis (strain 168)) (P13267 whole entry, looked up): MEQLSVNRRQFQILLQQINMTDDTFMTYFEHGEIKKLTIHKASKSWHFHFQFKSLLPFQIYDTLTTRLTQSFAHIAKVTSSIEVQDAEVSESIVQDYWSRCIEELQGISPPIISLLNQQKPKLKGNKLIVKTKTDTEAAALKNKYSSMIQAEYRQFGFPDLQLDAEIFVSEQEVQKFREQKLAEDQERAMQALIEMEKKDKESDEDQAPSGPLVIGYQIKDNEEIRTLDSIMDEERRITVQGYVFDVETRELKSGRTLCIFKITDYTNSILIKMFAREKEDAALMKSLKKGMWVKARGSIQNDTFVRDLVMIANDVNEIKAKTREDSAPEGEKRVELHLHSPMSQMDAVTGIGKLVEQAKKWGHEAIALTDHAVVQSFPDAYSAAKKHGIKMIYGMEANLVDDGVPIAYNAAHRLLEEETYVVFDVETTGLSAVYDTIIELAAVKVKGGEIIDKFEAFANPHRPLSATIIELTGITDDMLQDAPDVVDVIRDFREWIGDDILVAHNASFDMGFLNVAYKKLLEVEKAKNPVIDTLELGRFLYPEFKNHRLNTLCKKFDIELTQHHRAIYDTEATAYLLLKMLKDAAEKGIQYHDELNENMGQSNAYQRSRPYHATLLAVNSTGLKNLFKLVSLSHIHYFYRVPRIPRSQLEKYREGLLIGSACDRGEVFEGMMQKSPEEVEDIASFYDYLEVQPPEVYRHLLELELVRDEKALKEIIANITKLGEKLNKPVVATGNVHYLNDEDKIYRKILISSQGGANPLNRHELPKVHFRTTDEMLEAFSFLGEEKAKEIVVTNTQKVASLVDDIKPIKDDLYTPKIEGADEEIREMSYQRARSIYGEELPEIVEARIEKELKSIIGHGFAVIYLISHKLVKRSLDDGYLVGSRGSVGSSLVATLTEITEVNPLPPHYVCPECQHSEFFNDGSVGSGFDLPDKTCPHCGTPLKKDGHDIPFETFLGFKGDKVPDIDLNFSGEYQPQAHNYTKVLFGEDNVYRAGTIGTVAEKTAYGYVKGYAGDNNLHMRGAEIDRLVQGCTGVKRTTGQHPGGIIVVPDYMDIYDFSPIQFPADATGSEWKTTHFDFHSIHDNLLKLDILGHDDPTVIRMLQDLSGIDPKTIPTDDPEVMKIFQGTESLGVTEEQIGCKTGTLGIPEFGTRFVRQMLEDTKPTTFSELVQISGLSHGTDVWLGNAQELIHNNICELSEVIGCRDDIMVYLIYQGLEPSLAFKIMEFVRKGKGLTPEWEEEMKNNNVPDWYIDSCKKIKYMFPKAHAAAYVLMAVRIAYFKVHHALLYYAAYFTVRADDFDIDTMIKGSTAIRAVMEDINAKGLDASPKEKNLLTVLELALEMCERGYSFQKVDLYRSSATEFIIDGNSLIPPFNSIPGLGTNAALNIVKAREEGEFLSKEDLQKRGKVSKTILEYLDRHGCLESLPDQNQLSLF
Chain of Tumor susceptibility gene 101 protein (Homo sapiens) (Q99816 whole entry, looked up, the tested form may be a part): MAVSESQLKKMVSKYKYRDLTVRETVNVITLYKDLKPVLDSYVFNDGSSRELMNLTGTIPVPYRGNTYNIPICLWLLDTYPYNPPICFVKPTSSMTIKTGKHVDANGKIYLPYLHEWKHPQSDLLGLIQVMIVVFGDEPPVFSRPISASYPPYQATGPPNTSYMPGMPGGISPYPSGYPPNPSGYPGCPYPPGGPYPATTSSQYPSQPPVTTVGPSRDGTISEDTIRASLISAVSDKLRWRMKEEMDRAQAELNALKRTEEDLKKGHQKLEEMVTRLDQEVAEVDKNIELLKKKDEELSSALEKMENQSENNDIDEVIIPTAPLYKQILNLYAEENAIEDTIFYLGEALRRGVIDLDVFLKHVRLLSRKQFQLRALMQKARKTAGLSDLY

As for `COc1ccccc1N1CCN(CCCNc2c(C)c(=O)n(C)c(=O)n2C)CC1`, the Potency result in assay [1], in assay [2], in [3], in assay [4], in assay [5] and in [6] was “inactive” each time. Moreover, the compound was called inactive in [7] and in [8].

As to `CCCCCCCCCC(=O)NC(CN1CCOCC1)[C@H](O)c1ccccc1` (some centres undefined), the compound was called inactive in assay [9]. In addition, the Potency entry in assay [1], in assay [5] and in assay [6] was “inactive” throughout.

Turning to `COc1ccccc1N1CCN(CCCCNC(=O)c2ccc3ccccc3c2)CC1`, the outcome in assay [9], in assay [7] and in [8] was inactive. Also, the Potency result in assay [1], in assay [4], in [5] and in assay [6] was “inactive” throughout.

Turning to `C#CC(N)CCC(=O)O` (centres undefined), the Potency result in [1], in [2], in [3], in [4], in assay [5] and in [6] was “inactive” in each case. Besides, the outcome in [7] and in assay [8] was inactive.

As for `COc1cc(/C=C(\C#N)C(=O)Nc2nnc(C(F)(F)F)s2)ccc1OCc1ccc(C(F)(F)F)cc1C(F)(F)F`, the result in assay [9] and in assay [7] was inactive. Besides, the Potency entry in assay [1] and in assay [2] was “inactive” in each case. Further, in [6], the Potency is 10.6 µM (active).

Take `CCCCOC(=O)NS(=O)(=O)c1sc(CC(C)C)cc1-c1ccc(Cn2c(CC)nc3c(C)cc(C)nc32)cc1`: the compound was classed as inactive in assay [9] and in assay [7]. Also, the Potency result in assay [1], in [5] and in assay [6] was “inactive” each time.

As to `COc1cc(/C=C(\C#N)C(=O)c2ccc(O)c(O)c2)cc(I)c1O`, the compound was classed as inactive in assay [9] and in [7]. In addition, the Potency result in assay [1] and in assay [2] was “inactive” in each case. In addition, the Potency in [5] was 14.7 µM (active).

In the case of `Oc1cc2c(cc1O)C(c1ccccc1)CNCC2` (centres undefined), the Potency entry in assay [1], in assay [2], in assay [3], in [4], in assay [5] and in assay [6] was “inactive” in each case.

For `C=CCN1CCc2c(cc(O)c(O)c2Br)[C@@H](c2ccccc2)C1`, the call in assay [9], in assay [7] and in [8] was inactive. Also, the Potency entry in assay [1] and in assay [5] was “inactive” throughout.

Regarding `c1ccc2c(c1)CC(N1CCN(c3cccc4c3OCCO4)CC1)C2`, the Potency entry in assay [1], in assay [2], in assay [3], in [4], in assay [5] and in assay [6] was “inactive” throughout. Also, the outcome in [7] was inactive.

For the compound `Nc1nc2c(nc(Br)n2C2OC3COP(=O)(O)O[C@@H]3C2O)c(=O)[nH]1` (some centres undefined), the compound was called inactive in assay [9], in assay [7] and in assay [8]. Also, the Potency result in [1], in assay [2], in assay [5] and in assay [6] was “inactive” in each case.

For `C=CCN1CCc2c(cc(O)c(O)c2Cl)C(c2ccccc2)C1` (centres undefined), the result in assay [9], in assay [7] and in [8] was inactive. Moreover, the Potency result in assay [1] and in assay [5] was “inactive” each time.

`N#C/C(=C\c1ccc(O)c(O)c1)C(=O)NCCc1ccccc1`: the compound was called inactive in assay [9] and in assay [7]. Moreover, the Potency entry in assay [1] and in assay [5] was “inactive” each time. Further, the Potency in assay [3] was 10.4 µM (active).

Take `Cn1c(=O)c2c(nc(/C=C/c3cccc(Cl)c3)n2C)n(C)c1=O`: the Potency entry in assay [1], in [2], in assay [3], in assay [4], in assay [5] and in assay [6] was “inactive” throughout.

Regarding `CCCCCCCCCCCCCCC[C@H](O)[C@H](N)CO`, the outcome in [9], in assay [7] and in [8] was inactive. Besides, the Potency result in assay [1], in assay [5] and in [6] was “inactive” throughout.

As for `CC1CNCCN1S(=O)(=O)c1cccc2cnccc12` (centres undefined), the result in assay [9] and in assay [7] was inactive. For the same compound, the Potency entry in assay [1], in assay [5] and in assay [6] was “inactive” each time.

Take `O=c1cc(-c2ccccc2F)[nH]c2cc3c(cc12)OCO3`: the result in assay [9] and in assay [7] was inactive. Moreover, the Potency result in assay [1], in assay [2], in assay [5] and in assay [6] was “inactive” throughout.

Consider `Cc1cc2c(cc1Cl)N(C(=O)Nc1ccnc3ccccc13)CC2`, for which the Potency entry in [1], in [2], in [3], in [4], in assay [5] and in assay [6] was “inactive” each time. In addition, the outcome in [7] and in assay [8] was inactive.

On to `NC(N)=NC(N)=Nc1cccc(Cl)c1`, for which the Potency result in [1], in assay [2], in assay [3], in assay [4] and in assay [5] was “inactive” in each case.

Take `CNCCNS(=O)(=O)c1cccc2cnccc12`: the Potency result in assay [1], in assay [2], in assay [3], in [4], in assay [5] and in assay [6] was “inactive” each time. For the same compound, in assay [7], the compound was called inactive.

On to `C[C@](Cc1ccc(O)c(O)c1)(NN)C(=O)O`, for which the compound was classed as inactive in [9], in [7] and in assay [8]. The Potency entry in assay [1], in assay [2], in assay [5] and in [6] was “inactive” throughout.

`COCc1nc2c([nH]1)c(=O)n(C)c(=O)n2CC(C)C`: the Potency entry in assay [1], in assay [2], in assay [3], in assay [4], in [5] and in [6] was “inactive” each time. In addition, the compound was called inactive in assay [7] and in assay [8].

Turning to `N=C(N)SCCc1cnc[nH]1`, the Potency result in assay [1], in assay [2], in assay [3], in assay [4], in [5] and in assay [6] was “inactive” throughout. The call in assay [7] and in assay [8] was inactive.

For `N#CC(=C(\N)Sc1ccccc1N)/C(C#N)=C(/N)Sc1ccccc1N`, the outcome in [9] and in assay [7] was inactive. In addition, the Potency entry in assay [1], in [5] and in assay [6] was “inactive” in each case. In addition, the Potency in assay [4] was 7.94 µM (active).

On to `O=c1cc(-c2ccccc2)[nH]c2nc(Cl)ccc12`, for which the Potency result in [1], in assay [2], in assay [5] and in assay [6] was “inactive” throughout. For the same compound, the Potency in assay [4] was 6.31 µM (active). Also, the compound was called inactive in assay [7] and in assay [8].

As to `O=C(N[C@@H](Cc1ccccc1)C(=O)CCl)OCc1ccccc1`, the Potency was 5.21 µM (active) in assay [2] and 2.82 µM (active) in assay [4]. Moreover, the Potency result in assay [5] and in assay [6] was “inactive” each time. Besides, in [7], the result was inactive.

Regarding `Nc1ncnc2c1ncn2C1CCCC1`, the Potency entry in assay [1], in assay [2], in assay [3], in assay [4], in assay [5] and in assay [6] was “inactive” in each case. For the same compound, the call in assay [8] was inactive.

For the compound `O=c1oc(Cl)c(Cl)c2ccccc12`, the Potency entry in [5] and in assay [6] was “inactive” throughout. Besides, the compound was classed as inactive in [7].

For `Cc1nc2n(c(=O)c1CCN1CCC(c3noc4cc(F)ccc34)CC1)CCCC2O` (centres undefined), the Potency result in [1], in [2], in [3], in assay [5] and in assay [6] was “inactive” each time. Further, the compound was called inactive in assay [7] and in assay [8].

Consider `Nc1nc2ccc(Cl)cc2c2nc(-c3ccco3)nn12`, for which the Potency result in assay [1], in assay [5] and in [6] was “inactive” each time. Also, the result in [7] was inactive.

Take `CCCCCCCC/C=C\CCCCCCCC(=O)NCCc1ccc(O)c(O)c1`: the Potency in assay [2] is 5.21 µM (active); in assay [3] it was 3.69 µM (active); in assay [6] it was 18.9 µM (active). Also, in [5], the Potency entry is “inactive”. Besides, the compound was called inactive in [7].

Turning to `Nc1ncnc2c1nc(Br)n2C1OC2COP(=O)(O)O[C@@H]2C1O` (some centres undefined), the Potency entry in assay [1], in assay [2], in assay [3], in [5] and in assay [6] was “inactive” throughout. Further, the outcome in [7] and in [8] was inactive.
